Screening results (PubChem)
ADAM17 inh: inhibitors of human ADAM17; inhibition, % at 6.95 µM; recombinant ADAM17, EDANS/DABCYL FRET peptide cleavage; 370,000 tested, 0.83% active;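 active = inhibition above the mean of compounds lying between control limits plus 3 SD, set per campaign, cut at about 8.5% in these data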;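 also: 0% = DMSO-only wells as the low control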
NPR1 activator: GC-A (human) enzyme activation; P16066; HEK293 GC-A cells, cGMP TR-FRET, EC30 ANP; 0% at EC30 ANP, 100% saturating ANP; 370,000 tested, 0.14% active; activation, % at 10 µM; in the data active = activation above about 40%
GC-B act: GC-B (human) receptor activation; HEK293-GC-B cells, CNP EC30, cGMP TR-FRET; 0% at EC30 CNP, 100% saturating CNP; activation, % at 10 µM; 370,000 tested, 0.11% active; AID 1920062;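 active = activation at 10 µM reaching about 35% in either raw or pattern-adjusted values, limit read from the data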
Target sequence (P20594 whole entry, looked up): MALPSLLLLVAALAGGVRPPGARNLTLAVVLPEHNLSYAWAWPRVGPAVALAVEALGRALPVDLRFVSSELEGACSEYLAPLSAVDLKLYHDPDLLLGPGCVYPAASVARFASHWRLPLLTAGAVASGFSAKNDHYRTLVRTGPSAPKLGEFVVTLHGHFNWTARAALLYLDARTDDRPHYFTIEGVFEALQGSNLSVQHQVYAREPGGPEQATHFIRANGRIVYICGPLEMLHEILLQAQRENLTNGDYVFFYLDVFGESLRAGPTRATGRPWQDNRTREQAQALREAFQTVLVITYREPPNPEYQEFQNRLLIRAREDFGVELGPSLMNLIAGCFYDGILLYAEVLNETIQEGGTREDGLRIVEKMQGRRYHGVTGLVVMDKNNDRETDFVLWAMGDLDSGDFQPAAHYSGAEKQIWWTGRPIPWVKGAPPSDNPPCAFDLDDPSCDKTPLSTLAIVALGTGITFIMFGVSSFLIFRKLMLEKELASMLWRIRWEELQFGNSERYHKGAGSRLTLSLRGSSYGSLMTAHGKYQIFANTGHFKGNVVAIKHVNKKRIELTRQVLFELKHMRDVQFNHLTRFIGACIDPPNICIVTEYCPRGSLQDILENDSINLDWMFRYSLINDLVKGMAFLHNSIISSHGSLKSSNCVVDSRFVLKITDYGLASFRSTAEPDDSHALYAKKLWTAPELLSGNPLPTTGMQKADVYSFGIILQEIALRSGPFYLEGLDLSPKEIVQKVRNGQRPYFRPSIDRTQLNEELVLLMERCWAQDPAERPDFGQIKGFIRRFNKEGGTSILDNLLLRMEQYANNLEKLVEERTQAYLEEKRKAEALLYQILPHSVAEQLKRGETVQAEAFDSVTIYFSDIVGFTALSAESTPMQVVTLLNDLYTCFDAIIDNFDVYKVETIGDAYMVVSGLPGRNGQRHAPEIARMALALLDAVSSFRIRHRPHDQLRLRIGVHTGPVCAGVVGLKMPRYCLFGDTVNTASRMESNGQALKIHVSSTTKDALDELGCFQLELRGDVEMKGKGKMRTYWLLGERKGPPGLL
FAS-TE inh: inhibitors of human fatty acid synthase thioesterase domain; inhibition, % at 15 µM; recombinant FAS-TE, OMFH fluorogenic substrate, fluorescence endpoint; 360,000 tested, 0.67% active;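 active = compounds whose normalised, plate-corrected inhibition of enzyme fluorescence in the single-dose primary screen is 50% or more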;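 also: 0% = DMSO with enzyme and 100% = substrate without enzyme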
ADAM10 inh: inhibits human ADAM10; O14672; recombinant ADAM10, EDANS/DABCYL FRET peptide cleavage, 3 h; inhibition, % at 7 µM; 370,000 tested, 0.62% active;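 active = inhibition above a per-campaign cutoff equal to the mean of compounds falling between control-based bounds plus 3 SD, cut at about 20% in these data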;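 also: 0% = DMSO wells while the 100% control is not disclosed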
ADAM10 ctr: inhibits human ADAM10 in ADAM17 exosite counter-screen | shares compounds with ADAM17 inh | inhibition, % at 6.95 µM | 2,900 tested, 47% active | recombinant ADAM10, EDANS/DABCYL FRET peptide cleavage, 3 h;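 active = mean inhibition over the triplicate runs exceeds the activity threshold set in the earlier primary screen, cut at about 20% in these data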;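 also: 0% = DMSO wells and 100% = marimastat wells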
ADAM17 confirm: confirmation of inhibitors of human ADAM17 | inhibition, % at 6.95 µM | 2,900 tested, 65% active | recombinant ADAM17, EDANS/DABCYL QFRET peptide cleavage | shares compounds with ADAM17 inh;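 active = mean inhibition across replicates above the hit cutoff set in the primary screen, cut at about 8.5% in these data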;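 also: 0% = DMSO wells and 100% = marimastat wells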
An asterisk follows results filed as active; i = inactive; nt = no result given. This is a sample that favours compounds with a hit; in the whole collection about 2% have one here.

SMILES | ADAM17 inh | NPR1 activator | GC-B act | FAS-TE inh | ADAM10 inh | ADAM10 ctr | ADAM17 confirm
Cc1cccc(-c2nnc(SCC(=O)c3ccc(F)cc3)n2C)c1 | 1 | -4 | -9 | nt | -1 | nt | nt
Cc1ccc(S(=O)(=O)N2CCCCC2)cc1C(=O)Nc1ccc(N2CCOCC2)cc1 | 7 | -2 | -1 | -9 | 7 | nt | nt
OC(c1ccc(F)c(F)c1)c1ncc(-c2cccc(C(F)(F)F)c2)[nH]1 (centres undefined) | 8 | -5 | -5 | 24 | 13 | nt | nt
CC(=O)c1cc(-c2ccc(Oc3ccccc3)cc2)c(=O)n2c1CCC2 | -7 | 5 | -12 | nt | -6 | nt | nt
COc1ccccc1CCn1cnc(-c2ccccc2)c1CC(C)C | 8.7* | -17 | -10 | nt | 11 | 18 | 9.1*
CCOC(=O)[C@@H]1[C@H]2COc3ccc(Br)cc3[C@@H]2N2C(=O)N(c3ccc(F)cc3)C(=O)[C@]12C | -2 | -2 | -4 | 16 | 8 | nt | nt
O=C(CCc1ccc(O)cc1)c1c(O)cc(O)cc1O | 0 | 0 | -3 | -1 | -1 | nt | nt
Clc1ccc([C@H]2OC[C@@]3(CNCc4ccccn4)CS[C@H](c4ccc(Cl)cc4)N23)cc1 | 2 | -22 | -12 | nt | 0 | nt | nt
Cc1ccc(S(=O)(=O)N2CCCCC2)cc1NC(=O)Cc1c[nH]c2ccccc12 | 8.8* | 0 | -2 | 3 | 4 | -2 | 1
O=[N+]([O-])c1cc(Cl)c(O)c2ncccc12 | 10* | 6 | -1 | 11 | 15 | 20 | 11*
CCOCCCn1c(=NC(=O)c2cccnc2)c(C(=O)OCC)cc2c(=O)n3ccccc3nc21 | i | 5 | 3 | 32 | i | nt | nt
CCCn1c(CCNc2nc(-c3cccc(Br)c3)cs2)nc2ccccc21 | 11* | -8 | -6 | 13 | 11 | 17 | 11*
O=C(Cn1c(-c2ccccc2)noc1=O)Nc1ccc(N2CCCCCC2)cc1 | 11* | 2 | -5 | 26 | 17 | 24* | 17*
Oc1ccc(C2=NNC(=NCc3ccc4c(c3)OCO4)SC2)c(O)c1 | -11 | 6 | 0 | -10 | -52 | nt | nt
O=C(Nc1ccc(S(=O)(=O)N2CCCC2)cc1)Nc1ccc(F)cc1F | 1 | -1 | -1 | 4 | 7 | nt | nt
OCOCCCn1c(C2CCCN2c2nc(-c3ccc(F)cc3)cs2)nc2cc(Cl)c(N3CCCCC3)cc21 (centres undefined) | 10* | -7 | -9 | 17 | 15 | 16 | 8.7*
CCCc1ccc(C(C)NC(=S)NCc2ccc(F)cc2)cc1 (centres undefined) | 9.1* | 2 | -2 | 29 | 12 | 34* | 17*
CCOc1cc(C(=O)OCC(=O)Nc2c(C)cccc2C)ccc1OCC(=O)N1CCOCC1 | 1 | -2 | -6 | -8 | 2 | nt | nt
Cc1[nH]c2ccccc2c1/C=C/c1cc[n+](C)cc1 | 9.4* | -24 | -23 | -74 | 3 | 5 | 4
CCOc1ccc2nc(SCC(=O)Nc3ccc(S(=O)(=O)N4CCCC4)cc3)c(C)cc2c1 | -4 | 1 | -2 | 18 | -2 | nt | nt
CC(OC(=O)c1cccc(S(=O)(=O)N2CCN(C)CC2)c1)C(=O)Nc1ccc(C(N)=O)cc1 (centres undefined) | -4 | -1 | 0 | -6 | -12 | nt | nt
CCN(CC)S(=O)(=O)c1ccc(N=Nc2c(C)[nH]n(C(N)=S)c2=O)cc1 | 12* | 1 | 4 | -5 | 9 | 8 | 3
COc1cc(-c2coc3c(C(=O)NCc4cccc(Cl)c4)cccc23)ccc1O | 8.6* | -6 | 4 | 18 | 15 | 27* | 13*
O=C(COc1ccccc1Br)NCCc1nc2ccccc2[nH]1 | 8.9* | -4 | 0 | -5 | 7 | 12 | 2
COc1ccc(-c2cc(C3CCN(c4cc(Cl)nc(N)n4)CC3)[nH]n2)cc1 | 7 | -6 | -13 | 4 | 17 | nt | nt
SMILES | ADAM17 inh | NPR1 activator | GC-B act | FAS-TE inh | ADAM10 inh | ADAM10 ctr | ADAM17 confirm
CC(C)(C)OC(=O)CNC(=O)c1[nH]cnc1C(=O)Nc1ccc(CNC(=O)OC(C)(C)C)cc1 | 12* | 2 | 4 | 22 | 16 | 30* | 16*
CCOc1ccc(CCN2C(=S)N([C@@H](Cc3ccc(O)cc3)CN3CCC[C@@H]3CN3C(=S)NC[C@@H]3Cc3ccccc3)C[C@@H]2Cc2ccc(O)cc2)cc1 | 12* | 2 | -1 | -88 | 19 | 17 | 8.8*
O=C(Nc1nc(-c2ccc3c(c2)OCO3)cs1)C1COc2ccccc2O1 (centres undefined) | 6 | 8 | 2 | 27 | 12 | nt | nt
COc1ccc(CCC(=O)Nc2cc(Cl)ccc2OC)cc1 | -2 | -9 | -8 | 11 | -1 | nt | nt
CC(=O)N(/N=C1\Sc2ccccc2C1=O)c1ccc(C)cc1C | -1 | -5 | -3 | 7 | 1 | nt | nt
COc1ccc(Nc2nc(N)nc(CSC(=S)N3CCCCC3C)n2)cc1 (centres undefined) | 9.7* | 1 | -5 | 18 | 11 | 13 | 10*
COC(=O)[C@]1(CNS(=O)(=O)c2ccc(F)cc2)CC(=O)N(C)[C@@H]1c1ccccc1 | 1 | 0 | -4 | nt | 2 | nt | nt
CSc1nc2ccc(NS(=O)(=O)c3cccc(Cl)c3Cl)cc2s1 | 9.7* | -2 | -4 | 17 | 20 | 14 | 10*
CC(OC(=O)c1ccc(NS(=O)(=O)c2ccc3[nH]c(=O)[nH]c3c2)cc1)C(=O)Nc1ccc(Cl)cc1 (centres undefined) | 4 | 0 | 2 | 23 | 11 | nt | nt
COc1ccc(S[C@]2(C(=O)N3CCN(c4ncccn4)CC3)CC(=O)N(C(=O)/C=C/c3ccccc3)[C@@H]2c2ccc(OC)cc2)cc1 | 4 | -3 | 2 | nt | 6 | nt | nt
Cn1nc(-c2ccccc2)c(CSc2ccccc2)c1Cl | 9.3* | -2 | -9 | 23 | 7 | 13 | 9.3*
COC(=O)c1c(NC(=O)CSc2ncnc3ccccc23)sc(C)c1C | -1 | 5 | 2 | 18 | 10 | nt | nt
CCOc1ccccc1NC(=O)C(OC(=O)c1ccc(O)cc1)c1ccccc1 (centres undefined) | 9.6* | -2 | 4 | 24 | 19 | 33* | 20*
Cc1ccc(S(=O)(=O)N2CCCCC2)cc1NC(=O)CNc1ccc(C(F)(F)F)cc1 | 9.4* | 4 | 3 | 13 | 17 | 17 | 11*
COC(=O)[C@]12C[C@H](CC(=O)NCC3CCCCC3)C(=O)N(CCC3=CCCCC3)C1=C[C@H](C1CCCC1)O[C@@H]2C | 4 | -4 | -5 | nt | 12 | nt | nt
